# Laboratory results published in PubChem BioAssay (NCI).
# This is part of a sample that, as a whole, favours compounds with a hit. Of some 83,000 tested, about 20% had one in any assay.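 Cells were grown in 96-well plates and exposed to the test compound at a single concentration for 48 hours; results are reported as percent growth, with values below 10 considered active.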 Values without a mark were called inactive. Active and inactive are the calls of the source.
# What was measured:
# Assay in all cases: NCI-60 one-dose screen, 48 h (100 = growth as untreated, 0 = no growth, -100 = all killed)
# Conditions in all cases: 10 µM unless noted
# SK-MEL-2 melanoma = tested on: SK-MEL-2 melanoma
# EKVX NSCLC = tested on: EKVX NSCLC
# SN12C renal = tested on: SN12C renal
# UO-31 renal = tested on: UO-31 renal
# TK-10 renal = tested on: TK-10 renal
# ACHN renal = tested on: ACHN renal
# CAKI-1 renal = tested on: CAKI-1 renal
# A498 renal = tested on: A498 renal
# MOLT-4 leukemia = tested on: MOLT-4 leukemia
# SR leukemia = tested on: SR leukemia
# RPMI-8226 leukemia = tested on: RPMI-8226 leukemia
# OVCAR-8 ovarian = tested on: OVCAR-8 ovarian
# OVCAR-5 ovarian = tested on: OVCAR-5 ovarian
# OVCAR-4 ovarian = tested on: OVCAR-4 ovarian
# SK-OV-3 ovarian = tested on: SK-OV-3 ovarian
# IGROV1 ovarian = tested on: IGROV1 ovarian
# OVCAR-3 ovarian = tested on: OVCAR-3 ovarian
# HS 578T breast = tested on: HS 578T breast
# NCI/ADR-RES ovarian = tested on: NCI/ADR-RES ovarian
Compound,growth (SK-MEL-2 melanoma),growth (EKVX NSCLC),growth (SN12C renal),growth (UO-31 renal),growth (TK-10 renal),growth (ACHN renal),growth (CAKI-1 renal),growth (A498 renal),growth (MOLT-4 leukemia),growth (SR leukemia),growth (RPMI-8226 leukemia),growth (OVCAR-8 ovarian),growth (OVCAR-5 ovarian),growth (OVCAR-4 ovarian),growth (SK-OV-3 ovarian),growth (IGROV1 ovarian),growth (OVCAR-3 ovarian),growth (HS 578T breast),growth (NCI/ADR-RES ovarian)
C=CCn1c(C)nc2cc(Nc3nc(Cl)nc4ccccc34)ccc21,99.5%,93.7%,97.3%,93.8%,114%,103%,87.2%,55.4%,78.7%,94.7%,75.2%,93.8%,99.8%,91.2%,122%,116%,102%,92.7%,90.3%
COc1ccc2c(c1)CCCN2c1c2ccccc2nc2ccccc12,35.4%,45%,39.5%,29.8%,48.2%,24.5%,27.8%,-4.56% (active),15.4%,12.5%,20.5%,16.6%,28.3%,30.4%,37.5%,32.7%,-21.7% (active),10.4%,0.746% (active)
CCN(CC)CCn1nc2c3c(cccc3c1=O)-c1ccccc1-2,32.8%,40.7%,15.5%,6.26% (active),26.4%,-41.7% (active),18.1%,24.3%,4.13% (active),4.64% (active),24.9%,23.3%,33.9%,51.6%,7.24% (active),15.6%,52.5%,76.1%,35.1%
C=CC(=O)Nc1cccc(Oc2nccc(Nc3nnc(C4CC4)s3)n2)c1,108%,104%,87.4%,72.4%,104%,97.7%,92.3%,101%,75.7%,58.3%,56%,91.4%,98.7%,101%,112%,93.6%,89.5%,91.6%,96.8%
CC/C=C1/C(=O)C=C[C@@H]1C/C=C\CCCC(=O)O,87%,101%,79.9%,103%,105%,85.5%,84.9%,104%,9.64% (active),20%,19.9%,66.5%,123%,86.9%,111%,114%,82.2%,69.1%,91.5%
CC1O[C@@H](OC2[C@H](OC(=O)/C=C/c3ccc(O)c(O)c3)C(COC3O[C@H](C)C(O)C(O)[C@@H]3O)O[C@@H](OCCc3ccc(O)c(O)c3)[C@H]2O)[C@@H](O)C(O)[C@H]1O (some centres not stated),99.6%,91.2%,106%,89.9%,100%,103%,97.3%,107%,99.1%,105%,104%,106%,105%,104%,90.3%,102%,108%,108%,116%
CC1(c2ccccc2)NC(=O)N(NC(=O)CSc2nc(-c3cccs3)nc3ccccc23)C1=O (configuration not stated),89.8%,93%,100%,-6.98% (active),113%,91.5%,72.3%,71.4%,73.5%,67%,72.9%,82.4%,76.7%,106%,124%,88.6%,95.9%,101%,87.9%
COc1ccc(-c2cc(-c3ccc(Nc4nc(Nc5ccc(Cl)cc5)nc(Nc5ccc(Cl)cc5)n4)cc3)nc(N)c2C#N)cc1,13.1%,-27.1% (active),58.3%,-46.7% (active),-67.3% (active),-59.5% (active),44.2%,65.7%,15.9%,5.37% (active),-23.5% (active),39.8%,37%,14.6%,104%,6.53% (active),-15.5% (active),29.2%,51%
